According to PubChem BioAssay (NCI):
This is part of a sample that, as a whole, favours compounds with a hit. Of some 79,000 tested, about 15% had one in any assay. Values without a mark were called inactive. Calls of active or inactive are those of the source. Rule as the data show it: active = growth inhibition above about 70%; inactive = the rest.

How the values were obtained:
[1] = NCI Yeast Anticancer Drug Screen. Data for the rad50 strain (AID 155);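 also: 0% = growth of vehicle-only cultures of the same strain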; settings: S. cerevisiae rad50 strain growth inhibition, hits give high values
Outline: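 Yeast carrying a defined DNA repair defect were exposed to test compounds, and growth was compared with vehicle-treated controls to give percent inhibition.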

[2] = NCI Yeast Anticancer Drug Screen. Data for the mec2-1 strain (AID 157); settings: S. cerevisiae mec2-1 strain, hits give high values
Outline: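 Each compound was tested on mec2-1 yeast, a strain altered in DNA damage repair or cell cycle control. Growth inhibition is reported relative to vehicle.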

[3] = NCI Yeast Anticancer Drug Screen. Data for the sgs1 mgt1 strain (AID 161);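 also: 0% = growth of cultures given vehicle only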; settings: S. cerevisiae sgs1 mgt1 strain, hits give high values
Outline: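 Genetically altered yeast, compound exposure, growth inhibition relative to vehicle.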

[4] = NCI Yeast Anticancer Drug Screen. Data for the cln2 rad14 strain (AID 165);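 also: 0% = growth equal to vehicle treated cultures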; settings: S. cerevisiae cln2 rad14 strain, hits give high values
Outline: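 Test compounds were added to cln2 rad14 yeast cultures; inhibition of growth was then determined by comparison with vehicle treatment.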

[5] = NCI Yeast Anticancer Drug Screen. Data for the bub3 strain (AID 167); settings: S. cerevisiae bub3 mutant strain, hits give high values
Outline: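 Compounds were applied to a genetically altered yeast strain carrying a cell-cycle control defect. Growth inhibition was scored against vehicle-treated controls.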

[6] = NCI Yeast Anticancer Drug Screen. Data for the mlh1 rad18 strain (AID 175); settings: S. cerevisiae mlh1 rad18 strain growth inhibition, hits give high values
Outline: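 Inhibition values reflect reduced growth of mutant yeast versus vehicle-treated controls following compound exposure; the mutations affect DNA damage repair.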

[7] = at 5.0 µM (retest, dose inferred, filed as 0.5)
[8] = at 50.0 µM (retest, dose inferred, filed as 5.0)

SMILES | growth inhibition [1, 7] | growth inhibition [1, 8] | growth inhibition ([1]; at 50.0 µM) | growth inhibition [2, 7] | growth inhibition [2, 8] | growth inhibition ([2]; at 50.0 µM) | growth inhibition [3, 7] | growth inhibition [3, 8] | growth inhibition ([3]; at 50.0 µM) | growth inhibition [4, 7] | growth inhibition [4, 8] | growth inhibition ([4]; at 50.0 µM) | growth inhibition [5, 7] | growth inhibition [5, 8] | growth inhibition ([5]; at 50.0 µM) | growth inhibition [6, 7] | growth inhibition [6, 8] | growth inhibition ([6]; at 50.0 µM)
CC1C2CC(C(S(=O)(=O)N3CCOCC3)/C2=N\O)C1(C)C (configuration not stated) | -4% | -14% | 88.2% (active) | -12% | -31% | 92.2% (active) | -4% | -4% | 86.5% (active) | -20% | 20% | 89.2% (active) | 0% | -19% | 89.9% (active) | 16% | -18% | 83.2% (active)
O=C(O)c1ccc(NCc2c(O)ccc3ccccc23)cc1 | 5% | 26% | 4% | 9% | 29% | 17.4% | 11% | 15% | 45.2% | -3% | 15% | -13.9% | 4% | 28% | 48.1% | 9% | 26% | 19.1%
CN(C)c1ccc(C2(c3ccc(N(C)C)cc3)OC(=O)c3ccccc32)cc1 | 2% | -6% | 26.6% | 1% | -6% | 14.2% | 1% | -3% | 14.5% | -5% | -26% | 16.9% | 60% | 61% | 82.6% (active) | -9% | -40% | 38.9%
CC(C)(C)c1cc(C(c2cc3c(cc2O)OCO3)N2CCOCC2)cc(C(C)(C)C)c1O (configuration not stated) | 87% (active) | 95% (active) | 69.9% | 59% | 97% (active) | 64.6% | 99% (active) | 95% (active) | 72.2% (active) | 52% | 96% (active) | 57.7% | 68% | 96% (active) | 63% | 69% | 97% (active) | 7.8%
O=C1C=C(OCC=C(C(F)(F)F)C(F)(F)F)C(=O)c2ccccc21 | -6% | 18% | 55.1% | 27% | 68% | 64.8% | 24% | 74% (active) | 66.9% | -1% | 25% | 49.4% | 1% | 52% | 67.2% | 45% | 67% | 80.3% (active)
CC12CCC(O)CC1=CCC1C2CCC2(C)C(NC(=O)C(Cc3ccc(O)cc3)NC(=O)OCc3ccccc3)CCC12 (configuration not stated) | 24% | 94% (active) | -7.7% | 21% | 97% (active) | 2.95% | 22% | 96% (active) | -2.85% | 21% | 94% (active) | 38.6% | -4% | 93% (active) | -5.4% | 41% | 96% (active) | -8.2%
Cc1cc(=O)[nH]c(NN2C(Cl)C(=O)C2c2ccc(O)cc2)n1 (configuration not stated) | -14% | 81% (active) | 82.2% (active) | -9% | 82% (active) | 67.2% | -5% | 68% | 79.5% (active) | 14% | 63% | 53.6% | 7% | 94% (active) | 78.3% (active) | 7% | 92% (active) | 71.3% (active)
O=Cc1ccc2c(c1)CC1(C2)Cc2ccc3c(c2C1)CCC3 (configuration not stated) | -1% | 68% | 92.9% (active) | 0% | 78% (active) | 89.3% (active) | 14% | 81% (active) | 87.6% (active) | -2% | 41% | 73% (active) | -1% | 74% (active) | 91.5% (active) | 1% | 74% (active) | 84.8% (active)
C/C(=N\NC(=S)NCCCNC(=S)N/N=C(\C)c1ccccn1)c1ccccn1 | 8% | 66% | 82.5% (active) | 9% | 75% (active) | 82.4% (active) | 10% | 77% (active) | 86.2% (active) | 18% | 78% (active) | 83.3% (active) | 0% | 60% | 83.1% (active) | 17% | 85% (active) | 88.9% (active)
Cc1ccc(S(=O)(=O)Nc2ccccc2C=O)cc1 | 17% | 54% | 99% (active) | 19% | 69% | 99.3% (active) | 16% | 63% | 99% (active) | 1% | 50% | 99% (active) | 4% | 49% | 98.8% (active) | 14% | 84% (active) | 99.1% (active)
c1ccc2c(c1)Cc1cc3ccccc3nc1-2 | 13% | 97% (active) | 96.5% (active) | 18% | 97% (active) | 86.5% (active) | 13% | 98% (active) | 87.1% (active) | -9% | 90% (active) | 92% (active) | 10% | 94% (active) | 89.7% (active) | 28% | 99% (active) | 97.2% (active)
COc1ccc2ccccc2c1Cc1c(OC)ccc2ccccc12 | -2% | 98% (active) | -11.7% | -2% | 98% (active) | 8.65% | -2% | 98% (active) | -2.7% | -15% | 98% (active) | 7.65% | -5% | 98% (active) | -6.35% | 0% | 98% (active) | 9.35%
COc1c(Br)c(=O)n(C)c(=O)n1C | -11% | 99% (active) | 89% (active) | -10% | 99% (active) | 87.8% (active) | -29% | 98% (active) | 91.2% (active) | -4% | 99% (active) | 88.3% (active) | -26% | 99% (active) | 89.2% (active) | -11% | 99% (active) | 89% (active)
C=CCOC(=O)OCCCO | 0% | -3% | 91.7% (active) | -1% | -1% | 99.2% (active) | 2% | -1% | 97.2% (active) | -5% | 2% | 95.8% (active) | -1% | -3% | 98.8% (active) | -1% | -1% | 95.5% (active)
OCCN=C1c2ccccc2C2C(c3ccccc31)C1c3ccccc3C(=NCCO)c3ccccc3C21 (configuration not stated) | -9% | 13% | 46.8% | -4% | -8% | 29.8% | 6% | 6% | 37.4% | 4% | 18% | 31.1% | -6% | 6% | 40.5% | 3% | 47% | 82% (active)
Cc1ccc(SCc2ccc(Cl)cc2Cl)nn1 | -1% | 64% | 96.8% (active) | -16% | 85% (active) | 94% (active) | -4% | 85% (active) | 82.8% (active) | 0% | 20% | 25.9% | 12% | 61% | 93.8% (active) | -3% | 78% (active) | 94% (active)
COC(=O)c1ccc(C)cc1C1CN=NC12Cc1cccc(C)c1C2=O (configuration not stated) | 1% | 9% | 26.8% | -1% | 10% | 24.9% | 16% | 22% | 8.65% | 5% | 10% | 83.5% (active) | -2% | 23% | 41.8% | -1% | 6% | 2.55%
CCCCCCC(/C=C/c1ccccc1)=N\O | 0% | 96% (active) | 98.8% (active) | -1% | 96% (active) | 98.7% (active) | 6% | 96% (active) | 98.8% (active) | -10% | 96% (active) | 98.2% (active) | -2% | 94% (active) | 98.8% (active) | 2% | 95% (active) | 99.2% (active)
CC1(C)C(=O)C(C(Cl)(Cl)Cl)=C(Cl)C(=O)C1(Cl)Cl | 64% | 97% (active) | 52.5% | 27% | 96% (active) | 42.1% | 38% | 93% (active) | 64.9% | 49% | 89% (active) | 48.8% | 56% | 96% (active) | 51.1% | 42% | 97% (active) | 67.5%
